Laboratory results as given in PubChem BioAssay (NCATS).
“And” between values parts separate entries of the source, which are not always exact repeats. Equal values may be shown once. Records with an inconclusive call do not appear. The source made the active and inactive calls. Unless noted, how the calls were made is not given here.

Legend:
[1] = qHTS assay for cell viability of HEK293 cells (AID 743288; active means well fitted cell-killing curve with a large enough effect; further: on the % scale 0 is the no-effect control and ±100 the full control effect; nearly all actives have a fitted effect of over 50% in size); settings: ATP luminescence (CellTiter-Glo), 18 h, hits give low values
Summary of the method: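 Total intracellular ATP, measured with a luciferase-coupled reagent, indicates the number of viable HEK293 cells. Exposure to test chemicals lasts 18 h at 37 C in 1,536-well format at 2,000 cells/well.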

[2] = qHTS assay for cell viability of the p53RE-bla HCT-116 cell line (AID 743292; active means well fitted cell-killing curve with a large enough effect; further: on the % scale 0 is the no-effect control and ±100 the full control effect; nearly all actives have a fitted effect of over 55% in size); settings: p53RE-bla HCT-116 viability, ATP luminescence, 16 h; series mostly up to 95 µM
Summary of the method: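 Viability of compound-treated p53RE-bla HCT-116 cells is taken from ATP-dependent luciferase luminescence. Treatment lasts 16 h at 37 C after a 5 h settling period; detection follows 30 min at room temperature.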

[3] = target: Nuclear receptor subfamily 1 group I member 2 (Rattus norvegicus) (UniProt Q9R1A7); experiment: qHTS assay for small molecule activators of the rat pregnane X receptor (rPXR) signaling pathway (AID 651751); settings: rPXR reporter cells, luciferase (One-Glo), 24 h; further: 0% is about no effect
Chain of Nuclear receptor subfamily 1 group I member 2 (Rattus norvegicus) (Q9R1A7 whole entry, looked up): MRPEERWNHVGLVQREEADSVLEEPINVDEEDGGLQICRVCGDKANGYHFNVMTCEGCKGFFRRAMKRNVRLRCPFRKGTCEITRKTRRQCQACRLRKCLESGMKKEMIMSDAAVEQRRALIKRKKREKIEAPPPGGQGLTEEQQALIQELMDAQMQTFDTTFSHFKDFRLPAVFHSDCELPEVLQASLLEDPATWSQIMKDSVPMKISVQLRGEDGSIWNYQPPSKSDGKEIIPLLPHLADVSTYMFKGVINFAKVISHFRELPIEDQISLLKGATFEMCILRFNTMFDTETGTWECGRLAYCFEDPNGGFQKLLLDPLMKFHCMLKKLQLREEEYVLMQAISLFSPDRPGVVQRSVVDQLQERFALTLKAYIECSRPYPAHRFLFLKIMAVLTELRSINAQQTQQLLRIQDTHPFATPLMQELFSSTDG

[4] = qHTS assay for small molecule activators of the human pregnane X receptor (PXR) signaling pathway (AID 720659); settings: DPX-2 HepG2 CYP3A4-luciferase, 24 h; series mostly up to 92.3 µM; further: 0% is about no effect

C=C(C)C(N)=O
inactive: max response [1] -1.33% | Potency [2] | max response [3] 2.1% | outcome [4]

Cc1ccc([N+](=O)[O-])c(N)c1
inactive: max response [1] -6.54% | Potency [2] | max response [3] -3.2% | outcome [4]

Cc1ccc(C)c(O)c1
inactive: max response [1] 5.19% | Potency [2] | max response [3] 4.49% | outcome [4]

CCCCOCCOCCOCCCC
inactive: max response [1] 3.02% | Potency [2] | max response [3] -1.56% | outcome [4]

Nc1ccc(F)cc1F
inactive: max response [1] -2.02% | Potency [2] | max response [3] 3.66% | outcome [4]

c1ccc(Oc2ccccc2)cc1
inactive: max response [1] -1.32% and 1.9% | Potency [2] | max response [3] -0.536% and 5.2% | outcome [4]

CC(C)N=C=NC(C)C
inactive: max response [1] 3.11% | Potency [2] | max response [3] 1.41% | outcome [4]

C=CCOC(=O)COCCC(C)C
inactive: max response [1] -0.0294% | Potency [2] | max response [3] -3.06% | outcome [4]

CO[Si](CCCNCCC[Si](OC)(OC)OC)(OC)OC
inactive: max response [1] 5.64% | Potency [2] | max response [3] 4.59% | outcome [4]

CCOC(C)(C)C
inactive: max response [1] 9.83% | Potency [2] | max response [3] -4.12% | outcome [4]

Cc1nc2ccc(Cl)cc2[nH]1
inactive: max response [1] 5.07% | Potency [2] | max response [3] -1.68% | outcome [4]

CC(=O)Nc1cccc(N)c1
inactive: max response [1] 8.3% | Potency [2] | max response [3] -0.641% | outcome [4]

CCC(C)(C)OC
inactive: max response [1] -19.7% | Potency [2] | max response [3] -4.5% | outcome [4]

C=CC(=O)OCCCC
inactive: max response [1] -0.0822% | Potency [2] | max response [3] 6.31% | outcome [4]

CC(O)COC(C)(C)C (configuration not stated)
inactive: max response [1] -14.3% | Potency [2] | max response [3] 2.3% | outcome [4]

CC(C)(O)C(=O)O
inactive: max response [1] 1.23% | Potency [2] | max response [3] 0.872% | outcome [4]

Cc1cc(C)cc(O)c1
inactive: max response [1] -5.39% | Potency [2] | max response [3] -0.901% | outcome [4]

Cc1cc(C(=O)O)ccc1[N+](=O)[O-]
inactive: max response [1] -12% | Potency [2] | max response [3] -5.59% | outcome [4]

CCCCC(CC)CO (configuration not stated)
inactive: max response [1] -2.63% | Potency [2] | max response [3] -2.06% | outcome [4]

N#Cc1ccccc1
inactive: max response [1] 7.56% | Potency [2] | max response [3] -4.02% | outcome [4]

Cc1cccc(C)c1[N+](=O)[O-]
inactive: max response [1] -0.503% and 0.264% | Potency [2] | max response [3] 1.64% and 13.2% | outcome [4]

CC/C=C1/OC(=O)c2ccccc21
inactive: max response [1] -15.4% | Potency [2] | max response [3] -1.09% | outcome [4]

CCC=O
inactive: max response [1] 1.05% | Potency [2] | max response [3] 1.07% | outcome [4]

CCCCCO
inactive: max response [1] 0.87% | Potency [2] | max response [3] -1.89% | outcome [4]

O=C(O)c1ccc(Cl)c(Cl)c1
inactive: max response [1] 1.65% | Potency [2] | max response [3] -0.362% | outcome [4]

CCCCC(CC)COCC1CO1 (configuration not stated)
inactive: max response [1] 0.479% | Potency [2] | max response [3] 9.04% | outcome [4]

NC(=O)NC(N)=O
inactive: max response [1] -4.97% | Potency [2] | max response [3] -0.329% | outcome [4]

CCCOCC(C)O (configuration not stated)
inactive: max response [1] 2.22% | Potency [2] | max response [3] -0.746% | outcome [4]

CCCCCCCN
inactive: max response [1] 9.44% | Potency [2] | max response [3] -0.183% | outcome [4]

C[C@@H]1O[C@@H](O[C@@H]2[C@@H](O)[C@H](OCCc3ccc(O)c(O)c3)O[C@H](CO[C@@H]3O[C@H](CO)[C@@H](O)[C@H](O)[C@H]3O)[C@H]2OC(=O)/C=C/c2ccc(O)c(O)c2)[C@H](O)[C@H](O)[C@H]1O
inactive: max response [1] -6.2% | Potency [2] | max response [3] 1.79% | outcome [4]

Cc1ccc2oc(=O)ccc2c1
inactive: max response [1] 2.42% and -2.56% | Potency [2] | max response [3] 9.5% and 1.03% | outcome [4]

Clc1ccc(Cl)c(Cl)c1Cl
inactive: max response [1] 5.4% and -1.16% | Potency [2] | max response [3] -5.98% and -1.32% | outcome [4]

Cc1ccc(C)c(N)c1
inactive: max response [1] -4.96% | Potency [2] | max response [3] -4.19% | outcome [4]

Cc1ccc(Cl)cc1N
inactive: max response [1] 3.66% | Potency [2] | max response [3] 0.767% | outcome [4]

CC(=O)c1cc(C)oc1C
inactive: max response [1] -13.5% | Potency [2] | max response [3] 1.56% | outcome [4]

CCCCC(=O)N(C)C
inactive: max response [1] -5.96% | Potency [2] | max response [3] -1.49% | outcome [4]

CCCCCCCCCCCCC1CO1 (configuration not stated)
inactive: max response [1] -4.83% | Potency [2] | max response [3] 4.9% | outcome [4]

CCCCCCCCC/C=C/CC1CC(=O)OC1=O (configuration not stated)
inactive: max response [1] 0.292% | Potency [2] | max response [3] -1.93% | outcome [4]

Nc1ccc(Cl)cc1[N+](=O)[O-]
inactive: max response [1] -4.72% | Potency [2] | max response [3] 1.08% | outcome [4]

O=C1OC(=O)c2c(Cl)c(Cl)c(Cl)c(Cl)c21
inactive: max response [1] 5.35% and -3.52% | Potency [2] | max response [3] 0.139% and -2.42% | outcome [4]

CC(N)CN (configuration not stated)
inactive: max response [1] -8.09% | Potency [2] | max response [3] 5.77% | outcome [4]

ON=C1CCCCC1
inactive: max response [1] 1.04% | Potency [2] | max response [3] 3.07% | outcome [4]

O=C1OC(=O)c2cc([N+](=O)[O-])ccc21
inactive: max response [1] -5.72% | Potency [2] | max response [3] -0.914% | outcome [4]

CC(=O)C1(C)CC2=C(CCCC2(C)C)CC1C (configuration not stated)
inactive: max response [1] -9.23% | Potency [2] | max response [3] 2.11% | outcome [4]

CCC1CO1 (configuration not stated)
inactive: max response [1] 4.98% | Potency [2] | max response [3] 4.08% | outcome [4]

C/C(C=O)=C/c1ccccc1
inactive: max response [1] 5.25% | Potency [2] | max response [3] 2.25% | outcome [4]

O=[N+]([O-])c1cccc(Cl)c1
inactive: max response [1] -0.245% | Potency [2] | max response [3] 0.107% | outcome [4]

Cc1cccc(C)c1O
inactive: max response [1] 0.15% | Potency [2] | max response [3] 2.68% | outcome [4]

Cc1ccc(C#N)cc1
inactive: max response [1] -2.64% | Potency [2] | max response [3] 3.52% | outcome [4]

CCOc1cccc(N)c1
inactive: max response [1] 5.75% | Potency [2] | max response [3] -4.44% | outcome [4]

CCc1ccccc1O
inactive: max response [1] -0.782% | Potency [2] | max response [3] -3.4% | outcome [4]

Cc1ccc(N(C)C)cc1
inactive: max response [1] -14.6% | Potency [2] | max response [3] 1.14% | outcome [4]

C=C(C)C(=O)OCC(C)C
inactive: max response [1] 2.75% | Potency [2] | max response [3] 5.41% | outcome [4]

CCCCCCCCC
inactive: max response [1] 9.61% | Potency [2] | max response [3] 3.91% | outcome [4]

O=C(O)c1ccc(C(=O)O)cc1
inactive: max response [1] 8.37% and 1.4% | Potency [2] | max response [3] -1.05% and -0.301% | outcome [4]

Nc1cccc(N)c1
inactive: max response [1] 5.39% | Potency [2] | max response [3] 11.3% | outcome [4]

Cc1cccc2ccccc12
inactive: max response [1] 1.12% | Potency [2] | max response [3] 3.98% | outcome [4]

Cc1ccco1
inactive: max response [1] 3.18% | Potency [2] | max response [3] -0.023% | outcome [4]

FC(F)(F)c1ccccc1Cl
inactive: max response [1] 10.1% | Potency [2] | max response [3] -1.61% | outcome [4]

CCCCC(C=O)CC (configuration not stated)
inactive: max response [1] -9.34% | Potency [2] | max response [3] -0.0559% | outcome [4]

O=Cc1cccc(Br)c1
inactive: max response [1] 1.54% | Potency [2] | max response [3] 5.18% | outcome [4]

Cc1cccc(C)c1
inactive: max response [1] 7.2% | Potency [2] | max response [3] -3.48% | outcome [4]

NC(N)=S
inactive: max response [1] -3.49% | Potency [2] | max response [3] -3.24% | outcome [4]

CC(C)Cc1nccs1
inactive: max response [1] -11.2% | Potency [2] | max response [3] 7.57% | outcome [4]

COC(=O)c1ccccc1
inactive: max response [1] 2.22% | Potency [2] | max response [3] 0.652% | outcome [4]

CC(C)C(C)C
inactive: max response [1] 2.97% | Potency [2] | max response [3] 9.63% | outcome [4]

OC1CCCC1
inactive: max response [1] 3.74% | Potency [2] | max response [3] -2.46% | outcome [4]

O=C(O)c1cccc([N+](=O)[O-])c1
inactive: max response [1] 4.89% and -8.68% | Potency [2] | max response [3] -0.759% and -3.01% | outcome [4]

CC(C)(C)OC=O
inactive: max response [1] 5.3% | Potency [2] | max response [3] 3.48% | outcome [4]

O=C1C=CCCC1
inactive: max response [1] -6.57% | Potency [2] | max response [3] 0.149% | outcome [4]

O=P(O)(OCc1ccccc1)OCc1ccccc1
inactive: max response [1] -11.9% | Potency [2] | max response [3] 3.16% | outcome [4]

[O-]/[N+](=N\O)c1ccccc1
inactive: max response [1] -16.3% | Potency [2] | max response [3] -1.54% | outcome [4]

CC=O
inactive: max response [1] -3.08% | Potency [2] | max response [3] -4.58% | outcome [4]

Cc1cccc(C(=O)O)c1
inactive: max response [1] 2.24% | Potency [2] | max response [3] -5.92% | outcome [4]

CCOC(=O)OCC
inactive: max response [1] 1.3% | Potency [2] | max response [3] -3.24% | outcome [4]

FC(F)(F)c1cccc(Cl)c1
inactive: max response [1] -5.31% | Potency [2] | max response [3] -6.22% | outcome [4]

C(=C/c1ccccc1)/c1ccccc1
inactive: max response [1] -10.3% | Potency [2] | max response [3] 0.267% | outcome [4]

CNc1ccccc1
inactive: max response [1] -6.52% | Potency [2] | max response [3] 4.02% | outcome [4]
